# According to PMC7862700, “An all-to-all approach to the identification of sequence-specific readers for epigenetic DNA modifications on cytosine”:
# Tests used:
# Assay in all cases: DAPPL (digital affinity profiling via proximity ligation, sequencing); 10 mM Tris-HCl pH 7.5, 50 mM NaCl, 1 mM DTT, 4% glycerol, room temperature, 30 min; GST-TFs on glutathione beads, 16-mer random dsDNA library, 0.1% formaldehyde crosslink after washing; high values mean tight binding
# [1] = target: T1, FEV (Homo sapiens, UniProt Q99581 1-238); details: protein: recombinant; tags: N-terminal GST; dsDNA, one strand shown
# T1 sequence: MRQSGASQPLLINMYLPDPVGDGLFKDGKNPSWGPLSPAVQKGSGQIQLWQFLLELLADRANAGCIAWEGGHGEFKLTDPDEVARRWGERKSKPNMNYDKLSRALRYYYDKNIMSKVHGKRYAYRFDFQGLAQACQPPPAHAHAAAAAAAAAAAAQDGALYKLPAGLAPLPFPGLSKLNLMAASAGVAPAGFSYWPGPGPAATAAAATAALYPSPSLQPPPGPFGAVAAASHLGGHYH
# In short: (§1)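 Beads coated with glutathione captured GST-fused human transcription factors that had been expressed in yeast, and the factors were then given DNA barcodes and pooled with a tag-only sample. The pools were incubated with 200 nmole of a random double-stranded 16-mer DNA library in Tris/NaCl/DTT/glycerol buffer for 30 min at room temperature, washed, crosslinked with 0.1% formaldehyde and proximity-ligated with BsaI/T4 ligase at 37 °C for 1 h. PCR amplification and Illumina NextSeq500 sequencing came last. Binding signal is each hexamer's read frequency for a factor divided by its frequency for the tag-only sample.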
# [2] = target: ETV5 (Homo sapiens, UniProt P41161 1-510); details: protein: recombinant; tags: N-terminal GST; dsDNA, one strand shown
# Chain of ETV5 (P41161 whole entry): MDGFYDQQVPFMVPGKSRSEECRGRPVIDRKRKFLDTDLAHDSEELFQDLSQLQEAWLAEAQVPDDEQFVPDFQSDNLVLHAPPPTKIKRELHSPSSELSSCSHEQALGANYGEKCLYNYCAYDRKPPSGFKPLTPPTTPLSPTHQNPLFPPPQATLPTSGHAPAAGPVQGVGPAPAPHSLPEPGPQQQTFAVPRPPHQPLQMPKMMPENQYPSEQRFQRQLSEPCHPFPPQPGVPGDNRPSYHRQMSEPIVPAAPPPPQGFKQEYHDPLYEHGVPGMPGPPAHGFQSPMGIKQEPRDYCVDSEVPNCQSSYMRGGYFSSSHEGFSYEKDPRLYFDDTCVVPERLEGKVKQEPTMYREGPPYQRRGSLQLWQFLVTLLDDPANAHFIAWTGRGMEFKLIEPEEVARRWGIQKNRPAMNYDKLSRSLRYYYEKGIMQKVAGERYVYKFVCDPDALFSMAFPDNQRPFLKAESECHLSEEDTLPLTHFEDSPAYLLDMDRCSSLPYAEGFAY
# In short: as §1
# [3] = target: HSF1 (Homo sapiens, UniProt Q00613 1-529); details: protein: recombinant; tags: N-terminal GST; chain copies: 3; dsDNA, one strand shown
# Chain of HSF1 (Q00613 whole entry): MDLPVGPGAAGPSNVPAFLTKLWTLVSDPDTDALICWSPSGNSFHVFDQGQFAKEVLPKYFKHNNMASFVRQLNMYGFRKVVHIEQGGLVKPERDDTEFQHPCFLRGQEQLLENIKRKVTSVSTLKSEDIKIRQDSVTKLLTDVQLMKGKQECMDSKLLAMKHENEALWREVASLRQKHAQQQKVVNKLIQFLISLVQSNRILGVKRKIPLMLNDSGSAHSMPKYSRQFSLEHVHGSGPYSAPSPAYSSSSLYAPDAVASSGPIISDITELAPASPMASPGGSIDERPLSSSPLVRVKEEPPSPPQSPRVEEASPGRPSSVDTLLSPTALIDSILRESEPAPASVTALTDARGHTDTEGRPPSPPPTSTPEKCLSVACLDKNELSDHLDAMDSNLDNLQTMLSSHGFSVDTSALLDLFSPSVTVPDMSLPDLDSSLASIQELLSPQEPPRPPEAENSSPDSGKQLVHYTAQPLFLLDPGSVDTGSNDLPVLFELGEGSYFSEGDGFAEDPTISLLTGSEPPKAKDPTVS
# In short: as §1
# [4] = target: T2, SPIC (Homo sapiens, UniProt Q8N5J4 1-248); details: protein: recombinant; tags: N-terminal GST; dsDNA, one strand shown
# T2 sequence: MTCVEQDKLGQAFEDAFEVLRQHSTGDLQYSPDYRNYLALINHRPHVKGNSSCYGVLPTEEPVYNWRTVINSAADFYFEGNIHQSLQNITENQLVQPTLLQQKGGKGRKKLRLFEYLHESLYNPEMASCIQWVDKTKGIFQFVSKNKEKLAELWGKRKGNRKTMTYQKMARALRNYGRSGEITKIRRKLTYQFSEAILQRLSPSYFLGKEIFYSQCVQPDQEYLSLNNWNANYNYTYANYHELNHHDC
# In short: as §1
# [5] = target: ELF4 (Homo sapiens, UniProt Q99607 1-663); details: protein: recombinant; tags: N-terminal GST; dsDNA, one strand shown
# Chain of ELF4 (Q99607 whole entry): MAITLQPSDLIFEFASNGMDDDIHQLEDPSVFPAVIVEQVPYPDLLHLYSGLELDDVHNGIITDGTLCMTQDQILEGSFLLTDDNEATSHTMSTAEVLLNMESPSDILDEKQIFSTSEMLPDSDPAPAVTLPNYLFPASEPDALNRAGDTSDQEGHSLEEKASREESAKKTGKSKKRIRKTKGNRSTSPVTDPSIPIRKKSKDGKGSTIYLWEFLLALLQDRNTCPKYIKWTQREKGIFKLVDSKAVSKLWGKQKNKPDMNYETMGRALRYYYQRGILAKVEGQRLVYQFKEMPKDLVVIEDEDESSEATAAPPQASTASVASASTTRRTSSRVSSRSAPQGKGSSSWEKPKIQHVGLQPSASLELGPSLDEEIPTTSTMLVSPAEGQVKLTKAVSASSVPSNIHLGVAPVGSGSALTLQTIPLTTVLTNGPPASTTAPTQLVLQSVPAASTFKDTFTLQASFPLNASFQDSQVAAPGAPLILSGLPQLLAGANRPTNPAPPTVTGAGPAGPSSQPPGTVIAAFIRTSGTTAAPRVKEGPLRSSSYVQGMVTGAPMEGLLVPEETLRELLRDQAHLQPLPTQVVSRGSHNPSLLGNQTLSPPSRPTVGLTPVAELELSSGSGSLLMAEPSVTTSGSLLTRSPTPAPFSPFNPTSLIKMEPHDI
# In short: as §1
# [6] = target: T3, ELK4 (Homo sapiens, UniProt P28324-2 1-405); details: protein: recombinant; tags: N-terminal GST; dsDNA, one strand shown
# T3 sequence: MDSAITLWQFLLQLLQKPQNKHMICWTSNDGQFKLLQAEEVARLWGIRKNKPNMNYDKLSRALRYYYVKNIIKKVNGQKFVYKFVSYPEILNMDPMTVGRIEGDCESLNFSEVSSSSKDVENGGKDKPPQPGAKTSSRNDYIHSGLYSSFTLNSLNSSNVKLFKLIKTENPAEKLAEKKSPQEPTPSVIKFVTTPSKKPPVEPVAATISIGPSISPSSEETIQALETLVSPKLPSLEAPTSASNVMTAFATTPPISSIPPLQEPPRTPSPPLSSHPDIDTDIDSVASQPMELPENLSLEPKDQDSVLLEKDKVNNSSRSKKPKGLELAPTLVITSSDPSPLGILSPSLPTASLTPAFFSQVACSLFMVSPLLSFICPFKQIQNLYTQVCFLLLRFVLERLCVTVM
# In short: as §1
# [7] = target: T4, ETV2 (Homo sapiens, UniProt O00321 1-342); details: protein: recombinant; tags: N-terminal GST; dsDNA, one strand shown
# T4 sequence: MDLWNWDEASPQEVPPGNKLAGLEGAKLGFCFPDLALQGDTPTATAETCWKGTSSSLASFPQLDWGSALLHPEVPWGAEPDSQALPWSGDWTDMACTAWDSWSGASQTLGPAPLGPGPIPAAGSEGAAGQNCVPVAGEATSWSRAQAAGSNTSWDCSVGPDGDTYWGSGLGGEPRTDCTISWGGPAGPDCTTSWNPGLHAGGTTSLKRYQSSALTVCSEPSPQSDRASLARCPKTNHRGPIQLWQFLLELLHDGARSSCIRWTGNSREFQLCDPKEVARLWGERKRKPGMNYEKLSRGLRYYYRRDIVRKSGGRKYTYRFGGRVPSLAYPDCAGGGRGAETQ
# In short: as §1
# [8] = target: T5, ELF3 (Homo sapiens, UniProt P78545 1-371); details: protein: recombinant; tags: N-terminal GST; dsDNA, one strand shown
# T5 sequence: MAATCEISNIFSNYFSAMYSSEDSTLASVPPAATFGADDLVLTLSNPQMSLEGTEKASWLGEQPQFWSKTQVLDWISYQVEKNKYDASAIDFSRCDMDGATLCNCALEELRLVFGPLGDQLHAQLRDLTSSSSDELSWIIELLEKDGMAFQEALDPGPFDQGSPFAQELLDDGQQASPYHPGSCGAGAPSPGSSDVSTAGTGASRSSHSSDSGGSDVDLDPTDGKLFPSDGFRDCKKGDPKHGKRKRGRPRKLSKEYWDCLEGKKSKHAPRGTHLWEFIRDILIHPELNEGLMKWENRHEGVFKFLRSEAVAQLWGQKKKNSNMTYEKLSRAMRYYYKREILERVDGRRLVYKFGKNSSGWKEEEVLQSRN
# In short: as §1
# [9] = target: CRX (Homo sapiens, UniProt O43186 1-299); details: protein: recombinant; tags: N-terminal GST; dsDNA, one strand shown
# Chain of CRX (O43186 whole entry): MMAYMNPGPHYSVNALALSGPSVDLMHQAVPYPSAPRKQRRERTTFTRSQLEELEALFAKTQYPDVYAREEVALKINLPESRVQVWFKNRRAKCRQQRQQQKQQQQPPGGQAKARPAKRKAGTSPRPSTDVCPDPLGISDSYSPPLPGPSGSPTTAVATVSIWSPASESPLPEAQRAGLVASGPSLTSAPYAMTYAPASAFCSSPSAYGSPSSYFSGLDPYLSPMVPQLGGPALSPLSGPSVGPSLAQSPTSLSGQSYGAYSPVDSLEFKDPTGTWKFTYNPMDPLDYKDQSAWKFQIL
# In short: as §1
# [10] = target: ETV1 (Homo sapiens, UniProt P50549 1-477); details: protein: recombinant; tags: N-terminal GST; dsDNA, one strand shown
# Chain of ETV1 (P50549 whole entry): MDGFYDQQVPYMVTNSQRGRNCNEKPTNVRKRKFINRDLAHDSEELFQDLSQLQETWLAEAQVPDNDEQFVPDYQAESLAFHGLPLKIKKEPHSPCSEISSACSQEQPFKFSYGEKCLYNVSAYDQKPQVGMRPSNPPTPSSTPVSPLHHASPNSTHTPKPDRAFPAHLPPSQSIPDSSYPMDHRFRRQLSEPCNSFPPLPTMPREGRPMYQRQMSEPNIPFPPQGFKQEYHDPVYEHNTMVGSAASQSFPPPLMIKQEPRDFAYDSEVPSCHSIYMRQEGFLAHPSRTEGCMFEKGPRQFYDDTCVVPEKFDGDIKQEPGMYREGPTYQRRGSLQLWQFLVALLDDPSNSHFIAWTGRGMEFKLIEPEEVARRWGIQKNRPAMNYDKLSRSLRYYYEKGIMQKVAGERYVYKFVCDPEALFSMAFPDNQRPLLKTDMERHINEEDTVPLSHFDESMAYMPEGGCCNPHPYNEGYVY
# In short: as §1
# [11] = target: T6, ERF (Homo sapiens, UniProt P50548 1-548); details: protein: recombinant; tags: N-terminal GST; dsDNA, one strand shown
# T6 sequence: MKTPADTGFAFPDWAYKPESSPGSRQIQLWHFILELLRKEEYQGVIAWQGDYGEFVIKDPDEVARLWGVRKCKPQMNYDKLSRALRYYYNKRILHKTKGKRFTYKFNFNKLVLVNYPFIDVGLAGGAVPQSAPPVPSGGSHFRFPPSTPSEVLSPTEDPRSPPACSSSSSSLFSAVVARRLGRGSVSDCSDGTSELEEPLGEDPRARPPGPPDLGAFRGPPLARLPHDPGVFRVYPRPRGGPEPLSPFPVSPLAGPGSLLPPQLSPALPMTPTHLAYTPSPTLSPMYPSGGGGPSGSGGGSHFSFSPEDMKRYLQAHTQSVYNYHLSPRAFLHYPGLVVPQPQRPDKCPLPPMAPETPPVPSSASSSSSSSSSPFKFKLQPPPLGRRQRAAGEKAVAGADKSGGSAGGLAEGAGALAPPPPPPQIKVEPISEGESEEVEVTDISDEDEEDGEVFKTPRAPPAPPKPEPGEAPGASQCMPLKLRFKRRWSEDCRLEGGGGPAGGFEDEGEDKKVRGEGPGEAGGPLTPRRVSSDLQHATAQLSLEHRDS
# In short: as §1
# [12] = target: T7, ETV3L (Homo sapiens, UniProt Q6ZN32 1-361); details: protein: recombinant; tags: N-terminal GST; dsDNA, one strand shown
# T7 sequence: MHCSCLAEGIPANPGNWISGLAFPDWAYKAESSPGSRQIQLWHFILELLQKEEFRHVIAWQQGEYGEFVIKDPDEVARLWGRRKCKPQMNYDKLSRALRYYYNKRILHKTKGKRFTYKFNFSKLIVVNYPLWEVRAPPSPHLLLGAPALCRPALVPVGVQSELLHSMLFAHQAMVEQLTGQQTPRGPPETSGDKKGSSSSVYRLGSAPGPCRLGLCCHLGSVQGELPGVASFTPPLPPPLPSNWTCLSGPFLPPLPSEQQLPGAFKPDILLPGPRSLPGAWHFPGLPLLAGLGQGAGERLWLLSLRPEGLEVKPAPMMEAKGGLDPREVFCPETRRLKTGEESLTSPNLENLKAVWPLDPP
# In short: as §1
# [13] = target: T8, ETS2 (Homo sapiens, UniProt P15036 1-469); details: protein: recombinant; tags: N-terminal GST; dsDNA, one strand shown
# T8 sequence: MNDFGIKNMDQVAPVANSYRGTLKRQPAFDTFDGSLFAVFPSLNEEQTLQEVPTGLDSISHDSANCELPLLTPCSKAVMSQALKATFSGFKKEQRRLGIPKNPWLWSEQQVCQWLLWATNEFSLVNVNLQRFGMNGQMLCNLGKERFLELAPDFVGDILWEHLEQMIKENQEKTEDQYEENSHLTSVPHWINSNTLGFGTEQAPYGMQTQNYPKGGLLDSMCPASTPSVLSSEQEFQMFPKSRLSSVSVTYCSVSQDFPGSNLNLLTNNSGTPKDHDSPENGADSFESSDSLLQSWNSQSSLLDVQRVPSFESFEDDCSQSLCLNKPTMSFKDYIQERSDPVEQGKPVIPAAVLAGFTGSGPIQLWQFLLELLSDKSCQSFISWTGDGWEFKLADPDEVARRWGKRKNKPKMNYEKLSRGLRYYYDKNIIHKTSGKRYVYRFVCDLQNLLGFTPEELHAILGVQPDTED
# In short: as §1
# [14] = target: T9, SPDEF (Homo sapiens, UniProt O95238 1-335); details: protein: recombinant; tags: N-terminal GST; dsDNA, one strand shown
# T9 sequence: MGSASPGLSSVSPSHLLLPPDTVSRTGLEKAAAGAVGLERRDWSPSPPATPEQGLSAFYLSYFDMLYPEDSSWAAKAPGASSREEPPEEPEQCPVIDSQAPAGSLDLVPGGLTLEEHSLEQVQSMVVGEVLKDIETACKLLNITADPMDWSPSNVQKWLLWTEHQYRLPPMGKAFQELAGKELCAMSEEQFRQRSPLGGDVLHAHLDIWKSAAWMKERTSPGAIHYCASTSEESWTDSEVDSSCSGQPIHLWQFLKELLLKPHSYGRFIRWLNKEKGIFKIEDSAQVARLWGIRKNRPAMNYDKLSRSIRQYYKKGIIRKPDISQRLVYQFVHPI
# In short: as §1
# [15] = target: T10, ETV7 (Homo sapiens, UniProt Q9Y603 1-341); details: protein: recombinant; tags: N-terminal GST; dsDNA, one strand shown
# T10 sequence: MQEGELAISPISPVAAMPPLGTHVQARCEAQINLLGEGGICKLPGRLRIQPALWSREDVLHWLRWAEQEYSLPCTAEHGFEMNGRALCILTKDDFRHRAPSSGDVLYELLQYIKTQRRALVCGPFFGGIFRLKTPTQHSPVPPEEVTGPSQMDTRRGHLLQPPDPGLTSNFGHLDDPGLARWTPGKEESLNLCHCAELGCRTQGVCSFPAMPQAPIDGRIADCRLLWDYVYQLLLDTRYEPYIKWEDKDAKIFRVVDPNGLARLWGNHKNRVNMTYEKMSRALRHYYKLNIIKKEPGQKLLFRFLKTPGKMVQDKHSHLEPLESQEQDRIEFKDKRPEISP
# In short: as §1
# [16] = target: T11, ELF5 (Homo sapiens, UniProt Q9UKW6-2 1-255); details: protein: recombinant; tags: N-terminal GST; dsDNA, one strand shown
# T11 sequence: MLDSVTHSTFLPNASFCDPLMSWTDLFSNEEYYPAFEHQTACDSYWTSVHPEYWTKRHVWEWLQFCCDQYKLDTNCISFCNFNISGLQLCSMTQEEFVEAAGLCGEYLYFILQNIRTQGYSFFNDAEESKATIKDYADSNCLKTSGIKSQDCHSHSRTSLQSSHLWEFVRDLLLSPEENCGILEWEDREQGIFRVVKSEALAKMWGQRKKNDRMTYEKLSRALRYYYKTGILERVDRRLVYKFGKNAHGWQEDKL
# In short: as §1
# [17] = target: T12, ETV3 (Homo sapiens, UniProt P41162-2 1-143); details: protein: recombinant; tags: N-terminal GST; dsDNA, one strand shown
# T12 sequence: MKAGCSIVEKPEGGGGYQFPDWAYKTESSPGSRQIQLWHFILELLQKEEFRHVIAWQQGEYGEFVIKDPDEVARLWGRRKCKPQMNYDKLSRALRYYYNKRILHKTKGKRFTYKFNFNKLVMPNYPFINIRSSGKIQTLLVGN
# In short: as §1
# [18] = target: ETV6 (Homo sapiens, UniProt P41212 1-452); details: protein: recombinant; tags: N-terminal GST; dsDNA, one strand shown
# Chain of ETV6 (P41212 whole entry): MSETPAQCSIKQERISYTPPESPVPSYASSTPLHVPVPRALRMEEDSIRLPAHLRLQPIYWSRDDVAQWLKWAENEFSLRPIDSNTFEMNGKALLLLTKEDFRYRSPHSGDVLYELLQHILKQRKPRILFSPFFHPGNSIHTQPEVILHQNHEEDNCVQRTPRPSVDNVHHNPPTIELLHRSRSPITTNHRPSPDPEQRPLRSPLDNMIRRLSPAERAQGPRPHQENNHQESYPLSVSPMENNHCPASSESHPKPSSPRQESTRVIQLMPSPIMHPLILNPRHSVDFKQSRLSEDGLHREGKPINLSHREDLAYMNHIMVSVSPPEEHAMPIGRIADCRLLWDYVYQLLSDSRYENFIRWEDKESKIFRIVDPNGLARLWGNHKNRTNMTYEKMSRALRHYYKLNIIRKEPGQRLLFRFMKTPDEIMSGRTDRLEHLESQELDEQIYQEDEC
# In short: as §1
sequence,measurement,setting,value
CCCTAC,binding signal,[1],"1.46 fold enrichment (6-mer frequency, TF over GST control)"
same,binding signal,[2],"1.43 fold enrichment (6-mer frequency, TF over GST control)"
same,binding signal,[3],"1.13 fold enrichment (6-mer frequency, TF over GST control)"
same,binding signal,[4],"1.45 fold enrichment (6-mer frequency, TF over GST control)"
same,binding signal,[5],"1.47 fold enrichment (6-mer frequency, TF over GST control)"
same,binding signal,[6],"1.53 fold enrichment (6-mer frequency, TF over GST control)"
same,binding signal,[7],"1.22 fold enrichment (6-mer frequency, TF over GST control)"
same,binding signal,[8],"1.48 fold enrichment (6-mer frequency, TF over GST control)"
same,binding signal,[9],"1.19 fold enrichment (6-mer frequency, TF over GST control)"
same,binding signal,[10],"1.46 fold enrichment (6-mer frequency, TF over GST control)"
same,binding signal,[11],"1.37 fold enrichment (6-mer frequency, TF over GST control)"
same,binding signal,[12],"1.53 fold enrichment (6-mer frequency, TF over GST control)"
same,binding signal,[13],"1.42 fold enrichment (6-mer frequency, TF over GST control)"
same,binding signal,[14],"1.43 fold enrichment (6-mer frequency, TF over GST control)"
same,binding signal,[15],"1.37 fold enrichment (6-mer frequency, TF over GST control)"
same,binding signal,[16],"1.61 fold enrichment (6-mer frequency, TF over GST control)"
same,binding signal,[17],"1.41 fold enrichment (6-mer frequency, TF over GST control)"
same,binding signal,[18],"1.6 fold enrichment (6-mer frequency, TF over GST control)"
